Assay outcomes from PubChem.
BAZ2B inh – blocks human BAZ2B; 360,000 tested, 4.4% active; Potency, µM (top dose mostly 114 µM), most hits filed as inhibitors; AID 504333; AlphaScreen BAZ2B-H3K14Ac peptide displacement; also: nearly all actives have a fitted effect of over 60% in size
Target sequence (Q9UIF8 whole entry, looked up): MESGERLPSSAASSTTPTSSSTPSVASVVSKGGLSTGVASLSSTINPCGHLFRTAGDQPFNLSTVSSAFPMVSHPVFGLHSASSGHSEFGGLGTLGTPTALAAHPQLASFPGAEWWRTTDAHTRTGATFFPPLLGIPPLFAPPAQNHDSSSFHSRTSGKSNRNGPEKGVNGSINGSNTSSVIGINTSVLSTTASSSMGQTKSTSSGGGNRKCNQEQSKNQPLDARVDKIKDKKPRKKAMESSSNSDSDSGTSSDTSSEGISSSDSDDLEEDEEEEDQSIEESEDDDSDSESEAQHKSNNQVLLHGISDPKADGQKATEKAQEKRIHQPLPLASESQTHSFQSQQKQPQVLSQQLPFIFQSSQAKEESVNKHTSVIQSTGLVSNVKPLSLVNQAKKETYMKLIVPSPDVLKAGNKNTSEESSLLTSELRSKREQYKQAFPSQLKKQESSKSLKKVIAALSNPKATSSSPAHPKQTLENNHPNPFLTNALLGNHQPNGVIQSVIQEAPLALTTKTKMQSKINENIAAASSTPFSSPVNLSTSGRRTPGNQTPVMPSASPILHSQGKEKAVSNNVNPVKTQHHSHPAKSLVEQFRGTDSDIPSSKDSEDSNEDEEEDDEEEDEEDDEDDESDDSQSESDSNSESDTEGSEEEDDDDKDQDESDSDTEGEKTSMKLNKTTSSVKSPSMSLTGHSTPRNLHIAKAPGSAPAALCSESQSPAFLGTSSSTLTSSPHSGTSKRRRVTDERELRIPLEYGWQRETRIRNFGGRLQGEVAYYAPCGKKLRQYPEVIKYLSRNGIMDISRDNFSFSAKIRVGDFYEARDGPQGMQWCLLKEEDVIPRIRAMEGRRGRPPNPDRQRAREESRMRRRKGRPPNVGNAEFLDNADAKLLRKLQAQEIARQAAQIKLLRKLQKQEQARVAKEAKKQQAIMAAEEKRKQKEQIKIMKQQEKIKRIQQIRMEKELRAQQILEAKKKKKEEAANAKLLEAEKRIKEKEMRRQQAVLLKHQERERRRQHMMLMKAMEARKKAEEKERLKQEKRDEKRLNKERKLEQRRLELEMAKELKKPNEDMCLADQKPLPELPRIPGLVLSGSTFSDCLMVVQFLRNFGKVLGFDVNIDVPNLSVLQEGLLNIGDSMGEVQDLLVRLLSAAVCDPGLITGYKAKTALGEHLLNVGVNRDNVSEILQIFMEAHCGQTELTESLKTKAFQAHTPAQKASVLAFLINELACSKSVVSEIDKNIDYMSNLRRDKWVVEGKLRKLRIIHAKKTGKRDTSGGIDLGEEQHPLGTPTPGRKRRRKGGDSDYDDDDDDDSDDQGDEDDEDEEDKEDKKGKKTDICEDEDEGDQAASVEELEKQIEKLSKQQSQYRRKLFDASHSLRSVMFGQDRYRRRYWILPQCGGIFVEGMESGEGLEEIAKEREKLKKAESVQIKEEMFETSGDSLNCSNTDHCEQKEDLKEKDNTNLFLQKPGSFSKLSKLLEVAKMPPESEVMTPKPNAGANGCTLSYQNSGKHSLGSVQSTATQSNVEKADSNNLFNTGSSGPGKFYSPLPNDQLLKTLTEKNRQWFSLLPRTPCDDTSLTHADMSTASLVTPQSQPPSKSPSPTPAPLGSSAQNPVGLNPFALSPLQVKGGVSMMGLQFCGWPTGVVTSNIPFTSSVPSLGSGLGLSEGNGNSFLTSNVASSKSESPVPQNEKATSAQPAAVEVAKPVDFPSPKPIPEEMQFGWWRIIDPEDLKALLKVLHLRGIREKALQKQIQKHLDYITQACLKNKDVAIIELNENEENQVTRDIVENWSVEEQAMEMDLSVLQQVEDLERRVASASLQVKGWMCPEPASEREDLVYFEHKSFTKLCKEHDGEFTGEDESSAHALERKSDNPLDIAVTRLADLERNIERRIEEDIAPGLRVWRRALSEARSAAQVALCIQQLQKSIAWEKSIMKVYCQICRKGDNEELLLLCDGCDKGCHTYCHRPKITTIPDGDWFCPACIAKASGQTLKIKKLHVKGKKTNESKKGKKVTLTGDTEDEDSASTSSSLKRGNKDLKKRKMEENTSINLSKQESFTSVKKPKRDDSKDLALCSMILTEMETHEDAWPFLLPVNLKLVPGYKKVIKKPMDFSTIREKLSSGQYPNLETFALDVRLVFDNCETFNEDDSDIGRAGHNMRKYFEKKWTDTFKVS
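BAZ2B 50 nM plus b-H3(5-23)K14Ac 50 nM, PBS pH 7.4/0.01% Tween-20, 30 min RT; compound added (max 110 uM), 30 min RT; streptavidin donor/Ni-chelate acceptor beads 10 ug/mL final, 20 min dark; AlphaScreen read.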
G9a block – inhibitors of human histone lysine methyltransferase G9a | AID 504332 | 350,000 tested, 8.8% active | Potency, µM (highest dose often 102 µM), usual class: inhibitors | G9a H3K9 monomethylation, AlphaScreen, 2 h | Q96KQ7; also: nearly all actives have a fitted effect of over 75% in size
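Chemiluminescent proximity detection of H3K9 monomethylation, read after 10 min bead incubation in the dark. Reaction: 20 nM G9a, 500 nM biotin-H3K9 peptide, 20 uM SAM cofactor, 2 h, room temperature, following 15 min enzyme-compound preincubation.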
JMJD2A Tudor – inhibitors of human JMJD2A Tudor domain | O75164 | AlphaScreen JMJD2A-Tudor / H3K4me3 peptide binding | Potency, µM (highest dose often 114 µM), actives largely listed as inhibitors | 390,000 tested, 4.4% active | AID 504339; also: nearly all actives have a fitted effect of over 50% in size
HP1b binding inh – inhibitors of HP1-beta chromodomain binding to methylated histone tails. P83916. AlphaScreen HP1-beta / biotin-H3K9me3 peptide binding. Potency, µM (series often up to 114 µM), usual class: inhibitors. 390,000 tested, 0.56% active. AID 540317; also: nearly all actives have a fitted effect of over 70% in size
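Compound inhibition of the preformed complex between 50 nM HP1-beta and 50 nM biotinylated H3K9me3 peptide was read by AlphaScreen. Buffer was PBS pH 7.4 with 0.01% Tween-20. Incubations ran 30 min at room temperature, with 10 ug/mL donor/acceptor beads.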
PLK1 PBD block – PLK1 (human) polo-box domain binding inhibition; P53350; Plk1 PBD binding of FITC phosphopeptide, fluorescence polarization; Potency, µM, usual class: inhibitors; 360,000 tested, 2.8% active; AID 720504; also: series mostly up to about 57 µM; nearly all actives have a fitted effect of over 65% in size
ALOX12 inh – blocks human arachidonate 12S-lipoxygenase; purified 12hLO, xylenol orange hydroperoxide absorbance; Potency, µM (doses to about 108 µM), hits mostly inhibitors; AID 1671190; 580,000 tested, 1.1% active; P18054
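Hydroperoxide product was detected by ferrous iron/xylenol orange as the 573 to 405 nm absorbance ratio. Arachidonic acid at 40 uM (final) was turned over for 30 min at room temperature by 150 nM human 12hLO, pH 7.0 Hepes buffer, after 15 min compound preincubation.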
Of the large screens only hits and unclear results are named; the others gave an inactive call; ! = not confirmed by another sample. The list is not random: actives were taken first. Their share in the collection is about 9%. Calls follow the shape of the dose curve; as a rule, active = well fitted curve in the direction sought with a large enough effect; inconclusive = small, poorly fitted or top-dose-only effect, or another doubt; inactive = no such curve, though single readings can be large; an effect the other way counts as inactive or inconclusive.

CC1(C)CNC(=O)c2nc(C3CCCN(Cc4ccccc4)C3)[nH]c2C1 (configuration not stated)	none (no result: BAZ2B inh, G9a block, JMJD2A Tudor, HP1b binding inh, PLK1 PBD block)
O=C(/C=C/c1ccc2c(c1)OCO2)c1ccc(O)cc1O	JMJD2A Tudor inconclusive, ALOX12 inh inconclusive (no result: BAZ2B inh, G9a block)
CCCc1nc(C)cc(N2CCN(c3ccccc3)CC2)n1	G9a block 50µM, ALOX12 inh inconclusive
NCCCCN	G9a block 50µM! (no result: BAZ2B inh, JMJD2A Tudor, HP1b binding inh, PLK1 PBD block)
COc1ccccc1NC(=O)CSc1nc(-c2ccccc2F)nc2cc(=O)[nH]n12	BAZ2B inh inconclusive (no result: PLK1 PBD block)
CC(C)(C)c1ccc(-n2ncc3c2CCCC3NC(=O)CN2CCCC2=O)cc1 (configuration not stated)	none
CCN(CC)CCN1C(=O)C(=O)/C(=C(/O)c2ccc(F)cc2)C1c1ccncc1 (configuration not stated)	none
COc1cc(/C=C/CN2CCN(CCC(C)C)C(CCO)C2)ccc1O (configuration not stated)	G9a block 71µM
Cn1c(=O)c2c(nc(CO)n2C)n(C)c1=O	none
CCCC(=O)NC(c1ccco1)c1cc([N+](=O)[O-])c2cccnc2c1O (configuration not stated)	BAZ2B inh 7.9µM, G9a block 28µM, PLK1 PBD block inconclusive
O=C(c1cc2nc(-c3ccco3)cc(C(F)(F)F)n2n1)N1CCN(c2ccccn2)CC1	G9a block inconclusive
CC(=O)Nc1ccc(NC(=O)COC(=O)c2ccccn2)cc1	BAZ2B inh 50.1µM, G9a block 44.7µM
CC1=CC(c2ccc(Cl)cc2)n2nc(N3C(=O)CCC3=O)nc2N1 (configuration not stated)	G9a block inconclusive, JMJD2A Tudor inconclusive (no result: ALOX12 inh)
COc1ccc(NC(=O)CCNC(=O)c2ccccc2Cl)cc1S(=O)(=O)N1CCCCC1	none (no result: BAZ2B inh, G9a block, JMJD2A Tudor, HP1b binding inh)
O=C(O)c1ccc(COc2ccc3c4c(c(=O)oc3c2)CCC4)o1	BAZ2B inh inconclusive, G9a block 39.8µM, JMJD2A Tudor inconclusive
Clc1ccccc1OCc1nc(-c2ccncc2)no1	PLK1 PBD block 6.7µM
COc1cc(OC)cc(C(=O)NCC(=O)N2CCN(c3ccc(O)cc3)CC2)c1	G9a block 22.4µM, JMJD2A Tudor 22.4µM, HP1b binding inh inconclusive, ALOX12 inh inconclusive
Cc1cc(C)cc(NC(=O)Cn2nnc(C(=O)NCc3ccccc3Cl)c2N)c1	G9a block 1.12µM
Cc1noc2nc3c(c(C(=O)N[C@H]4CC[C@H]4NC4CCCC4)c12)CCC3	none (no result: BAZ2B inh, G9a block, JMJD2A Tudor, HP1b binding inh, PLK1 PBD block)
O=C1NCCCCCCN(C(=O)C2CCCCC2)[C@H]2CCCC[C@@H]12	none (no result: BAZ2B inh, G9a block, JMJD2A Tudor, HP1b binding inh, PLK1 PBD block)
O=C(O)/C=C/c1cn(-c2ccccc2)nc1-c1cc2ccccc2oc1=O	none (no result: G9a block)
CCN(CC)CCCN1C(=O)C(O)=C(C(=O)c2ccco2)C1c1ccc(C)o1 (configuration not stated)	JMJD2A Tudor inconclusive, ALOX12 inh inconclusive (no result: BAZ2B inh, G9a block)
O=C1N(O)C2(C=CCCC2)/C(=N\O)C12CCCCC2 (configuration not stated)	PLK1 PBD block 30µM, ALOX12 inh inconclusive (no result: BAZ2B inh)
CCOc1cccc(-c2nnc3sc(-c4cc(OC)c(OC)c(OC)c4)nn23)c1	G9a block 79µM
O=C1NC[C@H](CCCCN2C[C@H](Cc3ccc(O)cc3)N(CCc3ccc(O)cc3)C(=O)C2=O)N(CC2CCCCC2)C1=O	ALOX12 inh inconclusive (no result: BAZ2B inh, G9a block, JMJD2A Tudor, HP1b binding inh)
O=C(COC(=O)CC1CC2CCC1C2)Nc1ccccc1[N+](=O)[O-] (configuration not stated)	JMJD2A Tudor 50.1µM, HP1b binding inh inconclusive (no result: BAZ2B inh, G9a block)
CCNC(=O)/C=C/c1cccc(Br)c1	none (no result: BAZ2B inh, JMJD2A Tudor, HP1b binding inh, PLK1 PBD block)
CCOc1ccc(N(C(C)C(=O)NC2CCCCCC2)S(C)(=O)=O)cc1 (configuration not stated)	G9a block 14.1µM, PLK1 PBD block inconclusive
O=c1[nH]c2ccccc2c(O)c1-c1ccccc1	none
COc1cccc(C(CNc2ccc(S(=O)(=O)N3CCN(C)CC3)cc2[N+](=O)[O-])N(C)C)c1 (configuration not stated)	BAZ2B inh inconclusive, G9a block 50µM, JMJD2A Tudor inconclusive, ALOX12 inh inconclusive
COC(=O)c1c(C)oc2c1cc(NS(=O)(=O)c1ccc(C(=O)O)cc1)c1ccccc12	BAZ2B inh inconclusive, G9a block 35.5µM, PLK1 PBD block inconclusive
COc1ccc(Br)cc1CNC(=O)Cn1nc(C)n2cccc2c1=O	none
O=C1OC(c2ccccc2)=C/C1=C/N1CCOCC1	G9a block 8.9µM, ALOX12 inh inconclusive
COc1ccc(CNC(=O)COC(=O)/C=C/c2ccco2)cc1	BAZ2B inh inconclusive, G9a block 56µM, PLK1 PBD block inconclusive
Cc1cc(NC(=O)CSCc2ccccc2)no1	none
Cn1c2ccccc2c2nnc(SCCN3CCOCC3)nc21	G9a block 50µM, PLK1 PBD block inconclusive
COc1cc(NC(=S)NC(C)(C)C)c(OC)cc1Cl	G9a block inconclusive, JMJD2A Tudor inconclusive, PLK1 PBD block inconclusive, ALOX12 inh inconclusive
CC(=O)NCCNC(=O)c1ccc(Sc2ccccc2)c([N+](=O)[O-])c1	none
COc1cc(/C=C2\C(=N)N3N=C(C)SC3=NC2=O)cc(Cl)c1OCCOc1ccc(NC(C)=O)cc1	BAZ2B inh 79µM
O=C(COc1ccccc1C(=O)c1cnn(-c2ccccc2)c1)Nc1ccccc1	G9a block 45µM
COc1ccc2cc(S(=O)(=O)N3CCCCCC3)ccc2c1	PLK1 PBD block inconclusive (no result: G9a block)
COc1ccccc1CNC(=O)COC(=O)c1cc(S(=O)(=O)N2CCOCC2)ccc1Cl	G9a block inconclusive
CCOc1cccc(C2C(C(=O)c3ccc(C)o3)=C(O)C(=O)N2c2nccs2)c1 (configuration not stated)	BAZ2B inh inconclusive, G9a block 6.31µM, JMJD2A Tudor inconclusive, ALOX12 inh 0.631µM
O=C(O)/C(=C\c1ccco1)NC(=O)c1ccco1	ALOX12 inh inconclusive
O=c1[nH]c(-c2ccccn2)nc2sc(-c3ccccc3)cc12	BAZ2B inh 44.7µM, G9a block 8.91µM, JMJD2A Tudor inconclusive, PLK1 PBD block 10.6µM
CC(=O)c1ccc(OCCCC(=O)Nc2cc(S(=O)(=O)N3CCCCC3)ccc2C)cc1	G9a block 35µM
CCN(CC(=O)Nc1ccccc1C(F)(F)F)C(=O)c1oc2c(Cl)cccc2c1C	none
O=C(Cn1cnc2c(OCc3ccccc3)ncnc21)NCc1ccccc1	JMJD2A Tudor inconclusive, PLK1 PBD block 24µM (no result: BAZ2B inh, G9a block)
O=C(CNCC1CCCO1)Nc1ccccc1-n1cccc1 (configuration not stated)	BAZ2B inh 50.1µM, G9a block 8.91µM, JMJD2A Tudor 5.01µM, ALOX12 inh inconclusive
COc1ccc(NC(=O)CCCN2C(=O)/C(=C\c3ccco3)SC2=S)cc1	BAZ2B inh inconclusive, ALOX12 inh inconclusive
